Data published in PubChem BioAssay AID624298 (National Center for Advancing Translational Sciences (NCATS), 2012).
Results filed as inconclusive are left out. The source made the active and inactive calls. The call rests on the fitted dose curve; in most records, active means well fitted activation curve with a large enough effect; inconclusive means small, poorly fitted or top-dose-only effect; inactive means no such curve, though single readings can be large or run the other way.

Test: Activators of T cell receptors: Hit Validation; on activation: 0% is about no effect
Details: primary human leukocytes, cytokine release by HTRF, 48 h, TCR-stimulated with anti-CD3 beads; series mostly up to 46.1 µM; activation: at the top concentration
Description: Normally activation of naive T cells requires two signals. 1. A signal through the T cell receptor (TCR) which provides antigen specificity to the response. 2. Signals through co-stimulatory molecules, which are necessary for proliferation, survival and cytokine production. In the absence of co-stimulatory signals T cells are not effectively activated, and may even be rendered anergic or unresponsive to subsequent signaling. This lack of costimulation has been shown in multiple model systems to be a major factor in the limited strength and effectiveness of anti-tumor T cell responses. The goal of this project is to identify small molecule compounds that will stimulate T cell activation in the presence of TCR signaling but in the absence of co-stimulatory signals, thereby allowing activation of naive T cells in the absence of co-stimulation. Identification of such compounds would have clear experimental and clinical applications in instances where desirable antigen-specific immune responses are not generated due to a lack of co-stimulation, for example in the generation of anti-tumor responses.
In collaboration between the National Cancer Institute and NIH Chemical Genomics Center, a high-throughput amenable screen was developed to discover small molecules that co-stimulate and activate human T cell receptors. The screen will be carried out using a novel homogeneous time resolved fluorescence energy transfer (HTRF) assay to measure production of the cytokine IL-2 by activated T cells and will be tested against the NIH Molecular Libraries Small Molecule Repository (MLSMR). This is the same assay tested against the hits identified in the primary screen.
NIH Chemical Genomics Center [NCGC]
NIH Molecular Libraries Probe Centers Network [MLPCN]
Assay Submitter (PI): Richard Hodes, National Cancer Institute, NIH
Primary human leukocytes are incubated with a-CD3 beads and compounds for 48 hr. The amount of secreted IL-2 is then assayed with a HTRF IL-2 kit. The presence of IL-2 cytokine captures the detection reagents and brings the a-IL-2-K and a-IL-2-d2 into close proximity. Upon excitation with 320nm light, the europium cryptate is capable of transferring energy to acceptor molecules within close proximity, resulting in acceptor molecule emission at 665nm.
Potency means the concentration at half of the fitted maximal effect.

activation, inactive:
CC1CCCN(S(=O)(=O)c2ccc(NC(=O)C3CCN(C(=O)C(C)(C)C)CC3)cc2)C1 (stereo not given) 4.16%
COc1ccc(Cl)cc1NC(=O)CN1C(=O)NC(C)(Cc2ccc(OC)c(OC)c2)C1=O (stereo not given) 5.98%
COc1ccc(CNC(=O)C[C@H]2C[C@H](C(=O)N3CCCCC3)[C@@]3(C)c4[nH]c5cc(-c6ccco6)ccc5c4CCN3C2=O)cc1OC 8.64%
CCOc1cc(/C=N/O)cc(Br)c1OCC(=O)NCc1ccccc1 8.09%
COc1cc(OC)cc(C(=O)Nc2ccc(S(=O)(=O)N3CCOCC3)cc2)c1 17.4%
O=C(O)c1ccc(NC(=O)C(c2ccccc2)c2ccccc2)cc1 9.22%
COc1cccc(CNC(=O)c2ccc(Cl)c(S(=O)(=O)N3CCOCC3)c2)c1 -13.2%
CC(=O)Nc1nnc(S(N)(=O)=O)s1 0.127%
COc1ccc(NC(=O)COC(=O)CN2C(=O)C3CCCCC3C2=O)cc1OC (stereo not given) 0.394%
c1ccc(Sc2ccccn2)cc1 -4.69%
CCN(CC)S(=O)(=O)c1ccc(N2CCN(C)CC2)c(NC(=O)CN2C(=O)NC3(CCCCC3)C2=O)c1 9.9%
O=S(=O)(c1ccc(=S)[nH]c1)N1CCCCCC1 3.6%
CCOC(=O)C1CCCN(C(=O)c2cccc(S(=O)(=O)N3CCCC3)c2)C1 (stereo not given) -2.23%
Cc1n[nH]c(C)c1S(=O)(=O)N1CCCC(C(=O)Nc2nccs2)C1 (stereo not given) -0.963%
Cc1cc(NC(=O)CN2C(=O)NC(CC(C)C)C2=O)ccc1Br (stereo not given) 0.93%
O=C(Cn1ncc(Cl)c(Cl)c1=O)NCC1CCCCC1 14%
COc1ccc(NC(=O)C2CC(=O)N(Cc3ccco3)C2)cc1Cl (stereo not given) 0.922%
COc1cc(N)c(Cl)cc1C(=O)N[C@H]1CCN(CCCOc2ccc(F)cc2)C[C@H]1OC -8.52%
OC1CCCC1 10.2%
CCN(CC(=O)Nc1ccccc1C(F)(F)F)C(=O)c1ccccc1Sc1ccccc1C#N 4.67%
O=C(COc1ncnc2c(Cl)cc(Cl)cc12)Nc1cc([N+](=O)[O-])ccc1Cl 4.07%
CCOC(=O)c1c(C)[nH]c(C(=O)OCC(=O)Nc2ccccc2)c1C 3.16%
CCN1CNC(=S)N(Cc2ccccc2)C1 4.1%
Cc1cc(=O)[nH]c(N/N=C/c2cccs2)n1 12.7%
Oc1ccc(/C=N\Nc2nncc(-c3ccccc3)n2)cc1 10.3%
Cc1ccc(S(=O)(=O)N2CCC(C(=O)NNC(=O)c3ccccc3O)CC2)cc1C 4.73%
COc1ccc(-n2c(=O)[nH]cc(C(=O)Nc3ccc4c(c3)OCO4)c2=O)cc1OC -5.9%
COc1ccccc1C(=O)NCCC(=O)N1CCN(S(=O)(=O)c2cccc(Cl)c2)CC1 3.72%
O=C(c1cc(-c2ccc(F)cc2)nc2ccccc12)N1CCN(C2CCS(=O)(=O)C2)CC1 (stereo not given) -0.39%
CCN(CC)c1ccc(S(=O)(=O)N2CCOCC2)cc1NC(=O)COC(=O)/C=C/c1ccccc1 9.33%
C=CCNC(=S)Nc1ccc2nsnc2c1 22%
COc1ccc(C(=O)Nc2cccc(NC(C)=O)c2)cc1OC -37.1%
CCOc1ccc(-c2nnc(-c3snc(-c4ccc(F)cc4)c3N=CN(C)C)o2)cc1 -8.31%
CC(c1nnc(SCC(=O)c2c(N)n(C3CC3)c(=O)[nH]c2=O)n1-c1ccc(F)cc1)N(C)C (stereo not given) 1.48%
CC(=O)NC(CC(=O)O)C(=O)O (stereo not given) -17%
CCCn1c(-c2ccccc2)nc2c(=O)n(C)c(=O)[nH]c21 8.8%
CC1(C)Cc2cccc(OCC(=O)NCc3ccc(F)cc3)c2O1 4.68%
CSCc1c(C(=O)OCC(=O)NC2CCCCC2)oc2ccccc12 3.06%

Potency, active:
CCC(=C/c1sc2ccc3ccccc3c2[n+]1C)/C=C1\Sc2ccc3ccccc3c2N1C 9.96 µM
CCC(/C=C1\Sc2ccc(OC)cc2N1CCO)=C\c1sc2ccc(OC)cc2[n+]1CCO 9.96 µM
